From the supplement of paper PMC4466140

The binders below were run against ScBbc1 (assay: SPOT peptide array binding signal intensity (averaged, normalized) (arbitrary units (background-subtracted, floor 0; scale differs between SH3 domains)); higher = stronger binding of the SH3 domain to the peptide).
Method in brief: (§1)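 Binding signal refers to normalized, background-subtracted spot intensity averaged over replicates, expressed in arbitrary units that differ between domains. GST-fused SH3 domains from four yeast species were incubated at 10 μg/ml overnight at 4°C on cellulose membranes of synthetic 15-mer peptides with cysteines replaced by serines. Bound protein was detected with anti-GST antibody, an HRP anti-mouse secondary and luminol, and quantified with Genespotter.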

Binder	SPOT peptide array binding signal intensity
SLSRRRFSLPSMPNV	26.5

What follows are binders tested against ScBem1-D1 in the same assay as above.
Method in brief: as §1

Binder	SPOT peptide array binding signal intensity
SLSRRRFSLPSMPNV	28

Each binder was assayed against ScBzz1-D1 in the same assay as above.
Method in brief: as §1

Binder	SPOT peptide array binding signal intensity
SLSRRRFSLPSMPNV	54

These binders were tested against ScBzz1-D2 in the same assay as above.
Method in brief: as §1

Binder	SPOT peptide array binding signal intensity
SLSRRRFSLPSMPNV	29.5

Each binder was assayed against ScCyk3 in the same assay as above.
Method in brief: as §1

Binder	SPOT peptide array binding signal intensity
SLSRRRFSLPSMPNV	192

These binders were tested against ScFus1 in the same assay as above.
Method in brief: as §1

Binder	SPOT peptide array binding signal intensity
SLSRRRFSLPSMPNV	256

Each binder was assayed against ScHof1 in the same assay as above.
Method in brief: as §1

Binder	SPOT peptide array binding signal intensity
SLSRRRFSLPSMPNV	3

What follows are binders tested against ScHse1 in the same assay as above.
Method in brief: as §1

Binder	SPOT peptide array binding signal intensity
SLSRRRFSLPSMPNV	1590

What follows are binders tested against ScLsb1 in the same assay as above.
Method in brief: as §1

Binder	SPOT peptide array binding signal intensity
SLSRRRFSLPSMPNV	348

Each binder was assayed against ScLsb2 in the same assay as above.
Method in brief: as §1

Binder	SPOT peptide array binding signal intensity
SLSRRRFSLPSMPNV	42

Each binder was assayed against ScLsb3 in the same assay as above.
Method in brief: as §1

Binder	SPOT peptide array binding signal intensity
SLSRRRFSLPSMPNV	181

These binders were tested against ScLsb4 in the same assay as above.
Method in brief: as §1

Binder	SPOT peptide array binding signal intensity
SLSRRRFSLPSMPNV	9.5

The binders below were run against ScMyo3 in the same assay as above.
Method in brief: as §1

Binder	SPOT peptide array binding signal intensity
SLSRRRFSLPSMPNV	9.5

What follows are binders tested against ScMyo5 in the same assay as above.
Method in brief: as §1

Binder	SPOT peptide array binding signal intensity
SLSRRRFSLPSMPNV	9.25

Each binder was assayed against ScNbp2 in the same assay as above.
Method in brief: as §1

Binder	SPOT peptide array binding signal intensity
SLSRRRFSLPSMPNV	350

These binders were tested against ScPex13 in the same assay as above.
Method in brief: as §1

Binder	SPOT peptide array binding signal intensity
SLSRRRFSLPSMPNV	38

The binders below were run against ScRvs167 in the same assay as above.
Method in brief: as §1

Binder	SPOT peptide array binding signal intensity
SLSRRRFSLPSMPNV	37.3

What follows are binders tested against ScSho1 in the same assay as above.
Method in brief: as §1

Binder	SPOT peptide array binding signal intensity
SLSRRRFSLPSMPNV	743

What follows are binders tested against ScSla1-D1-D2 in the same assay as above.
Method in brief: as §1

Binder	SPOT peptide array binding signal intensity
SLSRRRFSLPSMPNV	636

Each binder was assayed against ScSla1-D3 in the same assay as above.
Method in brief: as §1

Binder	SPOT peptide array binding signal intensity
SLSRRRFSLPSMPNV	97.8

Each binder was assayed against SpAbp1-D1 in the same assay as above.
Method in brief: as §1

Binder	SPOT peptide array binding signal intensity
SLSRRRFSLPSMPNV	416

Each binder was assayed against SpBbc1 in the same assay as above.
Method in brief: as §1

Binder	SPOT peptide array binding signal intensity
SLSRRRFSLPSMPNV	8

These binders were tested against SpBzz1-D1 in the same assay as above.
Method in brief: as §1

Binder	SPOT peptide array binding signal intensity
SLSRRRFSLPSMPNV	311

These binders were tested against SpBzz1-D2 in the same assay as above.
Method in brief: as §1

Binder	SPOT peptide array binding signal intensity
SLSRRRFSLPSMPNV	1.75

Each binder was assayed against SpCyk3 in the same assay as above.
Method in brief: as §1

Binder	SPOT peptide array binding signal intensity
SLSRRRFSLPSMPNV	18

What follows are binders tested against SpHof1 in the same assay as above.
Method in brief: as §1

Binder	SPOT peptide array binding signal intensity
SLSRRRFSLPSMPNV	248

The binders below were run against SpHof1-2 in the same assay as above.
Method in brief: as §1

Binder	SPOT peptide array binding signal intensity
SLSRRRFSLPSMPNV	58.5

What follows are binders tested against SpHof1-3 in the same assay as above.
Method in brief: as §1

Binder	SPOT peptide array binding signal intensity
SLSRRRFSLPSMPNV	440

The binders below were run against SpHse1 in the same assay as above.
Method in brief: as §1

Binder	SPOT peptide array binding signal intensity
SLSRRRFSLPSMPNV	662

What follows are binders tested against SpLsb1 in the same assay as above.
Method in brief: as §1

Binder	SPOT peptide array binding signal intensity
SLSRRRFSLPSMPNV	270

The binders below were run against SpLsb4 in the same assay as above.
Method in brief: as §1

Binder	SPOT peptide array binding signal intensity
SLSRRRFSLPSMPNV	106

These binders were tested against SpMyo1 in the same assay as above.
Method in brief: as §1

Binder	SPOT peptide array binding signal intensity
SLSRRRFSLPSMPNV	15.5

The binders below were run against SpNbp2 in the same assay as above.
Method in brief: as §1

Binder	SPOT peptide array binding signal intensity
SLSRRRFSLPSMPNV	235

The binders below were run against SpPex13 in the same assay as above.
Method in brief: as §1

Binder	SPOT peptide array binding signal intensity
SLSRRRFSLPSMPNV	49

What follows are binders tested against SpRvs167 in the same assay as above.
Method in brief: as §1

Binder	SPOT peptide array binding signal intensity
SLSRRRFSLPSMPNV	14

The binders below were run against SpSla1-D1-D2 in the same assay as above.
Method in brief: as §1

Binder	SPOT peptide array binding signal intensity
SLSRRRFSLPSMPNV	5

What follows are binders tested against SpSla1-D3 in the same assay as above.
Method in brief: as §1

Binder	SPOT peptide array binding signal intensity
SLSRRRFSLPSMPNV	19
